# From PubChem BioAssay
# Only some compounds are listed: those with a hit (about 2.9% of all), similar ones and a draw of the others.
# IP6K1 inh: Primary qHTS assay for small molecule inhibitors of Inositol hexaphosphate kinase 1 (IP6K1). 140,000 compounds, 0.81% hits. activity change, % (series mostly up to about 58 µM). Inositol hexakisphosphate kinase 1 (Homo sapiens), Q92551. IP6K1 kinase, ADP-Glo luminescence, 2 h; hits give low values; in the data active = activity change below about -25%; note: % is set by controls: 0 for no effect and ±100 for the full control effect
#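 ADP-Glo luminescence measures ADP made by human IP6K1 during a 2 h RT reaction with ATP/IP6 (mix at 1.3 mM/130 uM); top library doses 57.5 and 19.1 uM final.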
# SNCA viab count: GF-AFC viability counterscreen for inhibitors of alpha-synuclein gene (SNCA) expression; HEK-293-SNCA-luc viability, GF-AFC fluorescence, 24 h; Potency, µM (highest dose often 57.1 µM), for inactives: at the top dose activity change, negative = cytotoxicity, most hits filed as cytotoxic; 150,000 compounds, 0.12% hits;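 note: potency is the fitted concentration of half-maximal effect; 0% = DMSO-treated cells and -100% = medium-only wells without cells; nearly all actives have a fitted effect of over 30% in size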
#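 HEK-293-SNCA-luc cells (1500/well) plated 24 h, then exposed 24 h to a dilution series; GF-AFC added 30 min at 37C, fluorescence 405/540 nm; normalised to medium-only and DMSO wells, Hill fit.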
# SNCA expr inh: Primary qHTS assay for inhibitors of alpha-synuclein gene (SNCA) expression; HEK-293 SNCA-luciferase knock-in, luminescence, 24 h; Potency, µM (top dose mostly 57.2 µM), without a hit: top-dose activity change, negative = inhibition, hits mostly inhibitors; 140,000 compounds, 0.17% hits; AID 1671194, 2021;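 note: potency is the fitted concentration of half-maximal effect; plate controls were DMSO cells for no effect and cell-free wells for full effect; nearly all actives have a fitted effect of over 45% in size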
# KDM5B inh: Primary screen for KDM5B Histone Demethylases FDH-coupled qHTS. Lysine-specific demethylase 5B (Homo sapiens), Q9UGL1. KDM5B demethylase, FDH-coupled NADH fluorescence (FDH is formaldehyde dehydrogenase). Potency, µM (series often up to 57.7 µM), actives largely listed as inhibitors. 220,000 compounds, 2.6% hits. AID 1347165, 2019; note: potency is the fitted concentration of half-maximal effect; 0% is about no effect; nearly all actives have a fitted effect of over 70% in size
#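 Coupled FDH/NAD⁺ fluorescence readout. KDM5BΔAP 200 nM final; compound titration, 10 min RT preincubation; substrate mix 12.5 µM H3K4me3, 25 µM 2-OG, 50 µM Fe(II), 100 µM ascorbate, 0.25 mM NAD⁺, 0.25 U/mL FDH; ΔRFU over 30 min.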
# IP6K1 inh cnf: Confirmatory qHTS assay for small molecule inhibitors of Inositol hexaphosphate kinase 1 (IP6K1); shares compounds with IP6K1 inh; recombinant IP6K1 kinase, ADP-Glo luminescence, 2 h; Potency, µM (series often up to 49 µM), without a hit: at the top dose activity change, negative = inhibition, most hits filed as inhibitors; 1,200 compounds, 13% hits; AID 1645852, 2021; note: potency is the fitted concentration of half-maximal effect; % is set by controls: 0 for no effect and ±100 for the full control effect; nearly all actives have a fitted effect of over 65% in size
# An asterisk follows results filed as active; i = inactive; ? = inconclusive; nt = no result given; [ ] = remark or other dose. Unless noted, calls come from the whole dose curve; as a rule, active = well fitted curve in the direction sought with a large enough effect; inconclusive = small, poorly fitted or top-dose-only effect, or another doubt; inactive = no such curve, though single readings can be large; an effect the other way counts as inactive or inconclusive.
SMILES,IP6K1 inh,SNCA viab count,SNCA expr inh,KDM5B inh,others
C=CC[C@]1(O)CC[C@H]2[C@@H]3CCC4=CC(=O)CCC4=C3C=C[C@@]21C,-44.6*,-9.2%[23.9 µM],-27.2%[25.6 µM],nt,IP6K1 inh cnf=-15.7%
CCOC(=O)[C@H]1CN(C(=O)Cc2ccccc2)[C@]2(C)C(=O)N(CC3CC3)c3ccccc3[C@H]12,-0.9,nt,nt,nt,
Cc1c(Cl)c(=O)oc2cc(OP(=O)(OCCCl)OCCCl)ccc12,6.1,3.2%[23.9 µM],11.4%[25.6 µM],nt,
O=C1CO[C@H]2CN(Cc3ncc[nH]3)C[C@H]2N1Cc1ccncc1,3.6,5.8%[87.6 µM],-5.5%[87.6 µM],35.5µM*,
CC(=O)N1CCC2(CC1)CC(c1cccnc1)=NO2,-2.9,5.2%[87.6 µM],-20.3%[87.6 µM],17.8µM*,
CCCCCC(=O)N1C[C@H](C(=O)OCC)[C@H]2c3ccccc3N(CCO)C(=O)[C@]21C,6.5,5.2%[23.9 µM],-21.1%[25.6 µM],nt,
Cc1nc(-c2ccccc2Br)cc([C@H]2CN3CC[C@H]2C[C@@H]3CNC(=O)c2ccc(N(C)C)cc2)n1,-5.7,-28.1%,-22.1%,i,
Cc1nc(-c2cccs2)cc([C@H]2CN3CC[C@H]2C[C@@H]3CNC(=O)C(C)(C)C)n1,23.2,8.1%[87.6 µM],-27.1%[87.6 µM],?,
CC[n+]1c(-c2ccccc2)c2cc(N)ccc2c2ccc(N)cc21,-52.4*,-17.4%[23.9 µM],-39.3%[25.6 µM],nt,IP6K1 inh cnf=?
C#CCN1C(=O)[C@@H]2[C@H](c3ccccc31)[C@@H](C(=O)OCC)[C@@H](c1ccccc1)N2C(=O)c1ccco1,0.4,nt,nt,nt,
O=C1NCCOCCN[C@@H]2CCCC[C@H]12,-3.7,?,31.8%,i,
CCOP(=S)(OCC)Oc1ccc2c(C)c(Cl)c(=O)oc2c1,-52.1*,-16.0%[23.9 µM],-2.1%[25.6 µM],nt,IP6K1 inh cnf=6.51µM*
COc1ccc(-c2cc([C@H]3CN4CC[C@H]3C[C@@H]4COC(=O)NC3CCCCC3)nc(C)n2)cc1,9.0,-0.2%,0.6%,i,
CC(=O)[O][Hg][c]1ccccc1,-60.7*,?,?,nt,IP6K1 inh cnf=0.651µM*
OC[C@@H]1[C@@H](c2ccccc2)CN2CCN(Cc3ccccc3)C[C@H]12,0.2,nt,nt,nt,
N#Cc1nn(-c2c(Cl)cc(C(F)(F)F)cc2Cl)c(N)c1S(=O)C(F)(F)F (configuration not stated),-41.4*,-24.1%[23.9 µM],23.1%[25.6 µM],nt,IP6K1 inh cnf=?
C#CC1(O)CCC2C3CCC4=CC(=O)CCC4=C3C=CC21C (configuration not stated),-8.3,14.8%,nt,nt,
CCNC(=O)NC[C@H]1C[C@@H]2CCN1C[C@@H]2c1cc(-c2ccc(OC)c(OC)c2)nc(C)n1,-10.4,3.1%,2.9%,17.8µM*,
COc1cc2c(cc1Oc1ccccc1)NC(=O)C21CCN(c2cnccn2)CC1,-15.9,-10.4%[87.6 µM],-30.0%[87.6 µM],31.6µM*,
COc1ccc(-c2ccc3n(c2=O)C[C@H]2C[C@@H]3CN(S(C)(=O)=O)C2)cc1,-5.0,1.2%[87.6 µM],13.6%[87.6 µM],39.8µM*,
C/C=C(\C)C(=O)OC1CC2C(CC=C3CC(OC4CC(OC)C(OC5CC(OC)C(OC6CC(OC)C(OC7CC(OC)C(O)C(C)O7)C(C)O6)C(C)O5)C(C)O4)CCC32C)C2(O)CCC(C(C)=O)C12C (configuration not stated),7.7,11.3%[12.5 µM],nt,nt,
COCCN1C(=O)N(C)C(=O)C12CCN(Cc1c(C)noc1C)C2 (configuration not stated),21.5,-1.8%,20.5%,nt,
COc1cccc(N2CC3CCC(C2)N3CC(F)(F)F)n1,5.1,-6.1%,-2.9%,100µM*,
COc1cc2c(cc1Oc1ccccc1)NC(=O)C21CCN(c2nc(C)cc(C)n2)CC1,-19.3,-19.3%[87.6 µM],?,?,
CCOC(=O)[C@H]1CN(C(=O)COc2ccccc2)[C@]2(C)C(=O)N(CCOC(C)=O)c3ccccc3[C@H]12,-6.5,nt,nt,nt,
SMILES,IP6K1 inh,SNCA viab count,SNCA expr inh,KDM5B inh,others
N=c1c2c(-c3ccccc3)c(-c3ccccc3)n(Cc3ccccc3)c2ncn1C1CCC(O)CC1 (configuration not stated),nt,-0.9%,?,nt,IP6K1 inh cnf=-9.6%[115 µM]
COc1cc2c(cc1Oc1ccccc1)NC(=O)C21CCN(c2ncc(F)cn2)CC1,-21.1,-9.5%[87.6 µM],?,31.6µM*,
Cn1nc(C2CCCCC2)cc1[C@H]1CN2CC[C@H]1C[C@@H]2CN,-3.9,-9.1%[87.6 µM],-9.8%[87.6 µM],i,
COc1cc2c(cc1OCC1CC1)NC(=O)C21CCN(c2nccc(C(F)(F)F)n2)CC1,-16.9,0.2%,?,22.4µM*,
COc1cc2c(cc1OCc1ccccc1)N(C(=O)C1CCC(C)CC1)CC21CCN(C)CC1 (configuration not stated),-7.8,?,?,i,
COc1ccc(C(=O)NC[C@H]2C[C@@H]3CCN2C[C@@H]3c2cc(-c3ccc(N(C)C)cc3)nc(C)n2)cc1,-3.7,-22.3%,?,28.2µM*,
CC[C@H]1CN2CC[C@H]1C[C@@H]2COC(=O)Nc1ccccc1,4.6,-2.4%[87.6 µM],58.5%[87.6 µM],i,
CSc1cccc(NC(=O)NC[C@H]2C[C@@H]3CCN2C[C@@H]3CN2CCSCC2)c1,10.1,-12.0%[87.6 µM],-5.5%[87.6 µM],i,
CCNC(=O)NC[C@H]1C[C@@H]2CCN1C[C@@H]2c1cc(-c2ccccc2)nc(C)n1,24.6,-14.3%[87.6 µM],-1.6%[87.6 µM],?,
Cc1nc(-c2ccc(N(C)C)cc2)cc([C@H]2CN3CC[C@H]2C[C@@H]3CNC(=O)c2ccccc2)n1,2.2,?,?,25.1µM*,
COc1ccc(-c2cc([C@H]3CN4CC[C@H]3C[C@@H]4CNC(=O)c3ccc(C(C)(C)C)cc3)n(C)n2)cc1OC,-5.3,-17.0%,-20.8%,i,
O=C1CO[C@H]2CN(Cc3ncc[nH]3)C[C@H]2N1Cc1cccnc1,-3.9,3.9%[87.6 µM],-23.4%[87.6 µM],25.1µM*,
Cc1ccc([C@H]2CN(C(=O)C(=O)c3cccn3C)[C@@H]3C4CCN(CC4)[C@H]23)cc1,-29.9*,-4.4%,0.6%,i,IP6K1 inh cnf=9.2%
COc1ccc(-c2cc([C@H]3CN4CC[C@H]3C[C@@H]4CN)nc(C)n2)cc1OC,5.6,?,5.0%[87.6 µM],39.8µM*,
Cc1nc(-c2ccccc2Br)cc([C@H]2CN3CC[C@H]2C[C@@H]3CNC(=O)NC(C)C)n1,4.3,-10.4%,2.5%,?,
CC12Cc3cn[nH]c3C=C1CCC1C2CCC2(C)C1CCC2(C)O (configuration not stated),-46.9*,-3.1%,nt,nt,IP6K1 inh cnf=7.31µM*
